Measurements: PubChem BioAssay AID1159580 (chemical genetic matrix, 2015)
Several values for one entry are separate records, joined by “and”; a condition that tells them apart may be missing. Identical values can stand only once. The whole screen tested about 5,500 compounds, of which about 2,000 (36%) were called active. Inconclusive results (about 18%) are left out. Cut-off read from the data, not from the text of the source: active = normalized growth mostly below about 0.91 (no sharp cut-off); inconclusive = no clear call, values can overlap the other calls; inactive = mostly above about 0.92. The list shows a part of the results.

Test: chemical genetic growth profiling, strain panel (AID 1159580);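 note: tested at 20 µM; growth read once vehicle control cultures reached saturation at 30 °C; 1 = growth at the plate median or of vehicle wells; lower values mean less growth of the strain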
Details: S. cerevisiae deletion strains, growth OD

Measured: normalized growth

CC1=C(O)C(=O)C=C2C1=CC=C1[C@@]2(C)CC[C@@]2(C)[C@@H]3C[C@](C)(C(=O)O)CC[C@]3(C)CC[C@]12C
inactive: locus YBR021W, strain FUR4, stronger effect = lower value 0.859 | locus YDL185W, strain tfp1, stronger effect = lower value 0.943
active: locus YAL021C, strain ccr4, stronger effect = lower value 0.56 | locus YAL026C, strain drs2, stronger effect = lower value 0.51 | locus YAL030W, strain snc1, stronger effect = lower value 0.573 | locus YBL061C, strain skt5, stronger effect = lower value 0.479 | locus YBR009C, strain hhf1, stronger effect = lower value 0.375 | locus YBR023C, strain chs3, stronger effect = lower value 0.42 | locus YBR171W, strain sec66, stronger effect = lower value 0.812 | locus YBR229C, strain ROT2, stronger effect = lower value 0.623 | locus YBR231C, strain swc5, stronger effect = lower value 0.307 | locus YBR279W, strain paf1, stronger effect = lower value 0.527 | locus YCL011C, strain gbp2, stronger effect = lower value 0.433 | locus YCL016C, strain dcc1, stronger effect = lower value 0.592 | locus YCL029C, strain bik1, stronger effect = lower value 0.493 | locus YCL061C, strain MRC1, stronger effect = lower value 0.611 | locus YCL069W, strain vba3, stronger effect = lower value 0.611 | locus YCR088W, strain abp1, stronger effect = lower value 0.64 | locus YDL005C, strain med2, stronger effect = lower value 0.509 | locus YDL035C, strain GPR1, stronger effect = lower value 0.391 | locus YDL040C, strain nat1, stronger effect = lower value 0.848 | locus YDL074C, strain BRE1, stronger effect = lower value 0.195 | locus YDL101C, strain DUN1, stronger effect = lower value 0.264 | locus YDL134C, strain PPH21, stronger effect = lower value 0.44 | locus YDL192W, strain arf1, stronger effect = lower value 0.568 | locus YDR001C, strain nth1, stronger effect = lower value 0.806 | locus YDR069C, strain doa4, stronger effect = lower value 0.327 | locus YDR101C, strain arx1, stronger effect = lower value 0.665 | locus YDR137W, strain rgp1, stronger effect = lower value 0.238 | locus YDR159W, strain sac3, stronger effect = lower value 0.403 | locus YDR162C, strain NBP2, stronger effect = lower value 0.098 | locus YDR195W, strain ref2 0.348 | locus YDR297W, strain sur2, stronger effect = lower value 0.429 | locus YDR318W, strain mcm21, stronger effect = lower value 0.523 | locus YDR334W, strain swr1, stronger effect = lower value 0.353 | locus YDR335W, strain msn5, stronger effect = lower value 0.522 | locus YDR388W, stronger effect = lower value 0.683 | locus YDR392W, strain spt3, stronger effect = lower value 0.101 | locus YDR502C, strain sam2, stronger effect = lower value 0.521 | locus YEL003W, strain gim4, stronger effect = lower value 0.489 | locus YEL037C, strain rad23, stronger effect = lower value 0.769 | locus YEL061C, strain CIN8 (second series), stronger effect = lower value 0.403 | locus YEL061C, strain CIN8, stronger effect = lower value 0.391 | locus YER015W, strain faa2, stronger effect = lower value 0.429 | locus YER016W, strain bim1, stronger effect = lower value 0.565 | locus YER110C, stronger effect = lower value 0.766 | locus YER111C, strain swi4, stronger effect = lower value 0.329 | locus YER155C, strain BEM2 (second series), stronger effect = lower value 0.342 | locus YER155C, strain BEM2, stronger effect = lower value 0.254 | locus YER167W, strain BCK2, stronger effect = lower value 0.334 | locus YFR010W, strain ubp6, stronger effect = lower value 0.657 | locus YGL078C, strain dbp3, stronger effect = lower value 0.905 | locus YGL086W, strain mad1, stronger effect = lower value 0.619 | locus YGL167C, strain pmr1, stronger effect = lower value 0.706 | locus YGL173C, strain kem1, stronger effect = lower value 0.27 | locus YGL227W, strain vid30, stronger effect = lower value 0.571 | locus YGL240W, strain doc1, stronger effect = lower value 0.646 | locus YGL248W, strain PDE1, stronger effect = lower value 0.369 | locus YGL253W, strain hxk2, stronger effect = lower value 0.485 | locus YGR135W, strain pre9, stronger effect = lower value 0.557 | locus YGR252W, strain gcn5, stronger effect = lower value 0.5 | locus YHR013C, strain ard1, stronger effect = lower value 0.273 | locus YHR027C, strain rpn1, stronger effect = lower value 0.423 | locus YHR030C, strain SLT2, stronger effect = lower value 0.248 and 0.76 | locus YHR079C, strain IRE1 (second series), stronger effect = lower value 0.659 | locus YHR079C, strain IRE1, stronger effect = lower value 0.732 | locus YHR094C, strain hxt1, stronger effect = lower value 0.721 | locus YHR129C, strain ARP1, stronger effect = lower value 0.349 | locus YHR142W, strain chs7, stronger effect = lower value 0.309 | locus YHR200W, strain rpn10, stronger effect = lower value 0.749 | locus YIL066C, strain RNR3, stronger effect = lower value 0.308 | locus YIL073C, strain SPO22, stronger effect = lower value 0.623 | locus YIL125W, strain kgd1, stronger effect = lower value 0.812 | locus YIR030C, strain dcg1, stronger effect = lower value 0.552 | locus YJL092W, strain hpr5, stronger effect = lower value 0.7 | locus YJL095W, strain BCK1 (second series), stronger effect = lower value 0.372 | locus YJL095W, strain BCK1, stronger effect = lower value 0.211 and 0.783 | locus YJL115W, strain asf1, stronger effect = lower value 0.856 | locus YJL129C, strain trk1, stronger effect = lower value 0.35 | locus YJL134W, strain LCB3, stronger effect = lower value 0.692 | locus YJL154C, strain vps35, stronger effect = lower value 0.776 | locus YJL164C, strain tpk1, stronger effect = lower value 0.316 | locus YJL166W, strain qcr8, stronger effect = lower value 0.312 | locus YJL168C, strain set2, stronger effect = lower value 0.866 | locus YJL187C, strain SWE1 (second series), stronger effect = lower value 0.142 | locus YJR043C, strain POL32, stronger effect = lower value 0.385
